CYP2C19 inh – blocks human cytochrome P450 2C19; 96,000 compounds, 21% hits; inhibition, % at 5 µM; CYP2C19 Supersomes, luciferin-H EGE luminescence, 30 min; P33261; AID 778;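 active means CYP2C19 inhibition above a set limit at 5 µM in the primary screen, cut at about 50% in these data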;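 further: plate controls were negative control wells for no effect and 2.5 mM tranylcypromine positive control for full effect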
Target sequence (P33261 whole entry, looked up): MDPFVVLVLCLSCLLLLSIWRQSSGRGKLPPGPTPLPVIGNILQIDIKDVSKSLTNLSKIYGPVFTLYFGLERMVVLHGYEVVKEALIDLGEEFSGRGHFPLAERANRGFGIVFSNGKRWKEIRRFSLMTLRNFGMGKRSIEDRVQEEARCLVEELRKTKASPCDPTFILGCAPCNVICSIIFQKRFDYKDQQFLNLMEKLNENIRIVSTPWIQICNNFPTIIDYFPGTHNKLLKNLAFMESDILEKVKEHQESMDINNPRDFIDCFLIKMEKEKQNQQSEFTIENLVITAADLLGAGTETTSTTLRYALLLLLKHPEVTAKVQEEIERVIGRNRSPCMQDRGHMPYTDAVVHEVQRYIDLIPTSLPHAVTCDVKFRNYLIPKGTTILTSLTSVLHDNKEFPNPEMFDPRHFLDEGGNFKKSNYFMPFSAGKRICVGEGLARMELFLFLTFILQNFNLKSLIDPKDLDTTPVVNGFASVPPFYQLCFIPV
CYP2C9 act – CYP2C9 (human) activation. P11712. 96,000 compounds, 1.4% hits. recombinant CYP2C9, luciferin-H conversion, luminescence; active compounds read high; factor 1 = untreated enzyme, 0 = blocked. activation factor at 5 µM;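 active means activation factor of 2 or more for CYP2C9 at a 5 µM dose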;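 further: 0 = sulfaphenazole-blocked wells and 1 = vehicle-only wells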
PostGolgi yeast – growth inhibition of a yeast mutant, post-Golgi transport screen; post-Golgi transport phenotypic cell assay; inhibition, % at 10 µM; 98,000 compounds, 0.9% hits; AID 739;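 further: yeast cells grown in 1536-well plates; yeast grown about 18 h at 30C before absorbance read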
CYP2C9 inh – human CYP2C9 inhibition; AID 777; inhibition, % at 5 µM; CYP2C9 Supersomes, luciferin-H conversion, luminescence; P11712; 96,000 compounds, 20% hits;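 active means blocking of liver enzyme CYP2C9 beyond about 50% at 5 µM, limit read from the data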
PostGolgi ctrl – yeast control strain growth, post-Golgi counter-screen | efflux-deficient yeast background strain, growth absorbance A615, 16 h | inhibition, % at 10 µM | 98,000 compounds, 5% hits
CYP2C19 activ – increases human CYP2C19 enzyme activity | P33261 | recombinant CYP2C19, luciferin-H EGE luminescence; active compounds read high; 0 = fully inhibited enzyme, 1 = untreated enzyme | activation factor at 5 µM | 96,000 tested, under 10 active | AID 1025;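 active means activation factor of at least 2 at 5 µM in the primary screen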;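 further: 0 = wells with 2.5 mM tranylcypromine and 1 = vehicle-only wells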
* = called active by the depositor; . = not tested or not shown. Compounds with a hit are over-represented: about 32% of the library has one in this group of screens. Unless noted, no stated cut-off is given here; in the data, active means inhibition above about 30%; inactive means the rest.

SMILES	CYP2C19 inh	CYP2C9 act	PostGolgi yeast	CYP2C9 inh	PostGolgi ctrl	CYP2C19 activ
Cc1cc(C)c(S(=O)(=O)N(C)CC(=O)NC2CCCC2)c(C)c1	80.3*	2.2*	0.3	-124.0	2.8	0.2
Cc1cc(C)n(C(=O)CSc2ccc(Cl)cc2)n1	5.4	0.8	6.7	16.8	-2.5	0.9
Cc1c(NS(=O)(=O)c2ccc3c(c2)CCN3C(=O)C2CC2)c(=O)n(-c2ccccc2)n1C	11.5	1.1	11.4	-6.0	-1.7	0.9
CCN(CC)C(=O)CSc1nc2sc3c(c2c(=O)n1-c1ccc(C)cc1)CC(C)(C)SC3	51.7*	0	12.6	95.8*	-2.1	0.5
CCNC(=O)CC(=O)Nc1ccccc1C(=O)O	-4.6	1	-7.7	-2.2	9.3	1
Cc1nn(-c2ccccc2)c2c1C1(C(=O)N(C(C)C)c3ccccc31)C(C#N)=C(N)O2 (stereo not given)	48.1	0.5	5.7	45.7	12.9	0.5
CCOc1cc(S(=O)(=O)N(CC)CC)ccc1Br	94.9*	1.3	10.7	-28.2	9.8	0.1
Cc1nn2c3c(cnc2c1-c1ccc(Cl)cc1)C(=O)CC(c1ccco1)C3 (stereo not given)	-19.6	1.4	.	-36.8	.	1.2
O=C(Nc1c(Cl)cc(Cl)cc1-c1nc2ccccc2s1)c1ccc(Br)o1	10.9	0.4	11.4	55.3*	28.9	0.9
CCC(C)(C)n1nnnc1C(c1ccc(C)cc1)N(Cc1ccco1)Cc1cccs1 (stereo not given)	-3.8	0.1	-2.7	90.5*	17.0	1
CCOc1ncccc1C(=O)Nc1ccccc1C(=O)NCc1ccc2c(c1)OCO2	48.2	0.3	.	74.9*	.	0.5
CCN(CC)c1ccc(NC(=O)c2ccccc2F)cc1	19.9	3*	-0.3	-200.0	15.1	0.8
CC(C)NS(=O)(=O)c1ccc(N2C(=O)c3ccccc3C2=O)cc1	10.1	0.9	-6.7	13.2	4.7	0.9
COC(=O)c1cccnc1NC(=S)NNC(=O)c1ccccc1	-5.5	0.9	-9.4	12.5	-4.1	1.1
CCOC(=O)c1c(C)[nH]c(C)c1C(=O)CSc1ncccn1	58.9*	0.5	14.3	47.4	-14.2	0.4
Cc1cc(S(=O)(=O)N2CC(=O)N(CCc3ccccc3)C(=O)C2)ccc1F	9.8	0.9	6.9	8.1	-3.2	0.9
Cn1c(C(=O)NCCCN2CCCCCC2)cc2c(=O)n(C)c3ccccc3c21	11.0	0.9	-17.7	6.6	20.4	0.9
CC1(C)CC(=O)c2cnc(N3CCc4ccccc4C3)nc2C1	11.3	0.8	17.5	17.4	11.5	0.9
CCCCc1ccc(NC(=O)CSCc2cc(=O)[nH][nH]2)cc1	22.8	0.8	9.8	15.5	6.7	0.8
CCOC(=O)Nc1cccc2ccccc12	13.5	1	0.8	4.0	4.3	0.9
Cn1c(-c2ccc(F)cc2)cnc1NCc1ccc(C#N)cc1	64.4*	0.4	7.9	56.6*	-2.2	0.4
Cc1nn(Cc2cccc(C(=O)Nc3ccn(Cc4c(F)c(F)cc(F)c4F)n3)c2)c(C)c1[N+](=O)[O-]	85.8*	0.1	-9.1	93.1*	11.8	0.1
COc1ccc(CC(=O)NCc2ccccn2)cc1OC	9.9	1.1	17.7	-5.5	-4.5	0.9
CCCOc1ccc(/C=N/NC(=O)c2ccc(Cn3cc([N+](=O)[O-])cn3)o2)cc1	5.2	1	15.2	-1.3	-3.8	0.9
CCN(CC)c1ccc(NC(=O)c2cc(Cl)ccc2OC)cc1	23.6	2.9*	-2.9	-192.4	-2.3	0.8
SMILES	CYP2C19 inh	CYP2C9 act	PostGolgi yeast	CYP2C9 inh	PostGolgi ctrl	CYP2C19 activ
O=C(c1cccc(S(=O)(=O)NCCOc2ccccc2)c1)N1CCN(c2ncccn2)CC1	87.0*	0.1	-1.7	87.2*	6.8	0.1
Cc1ccc(C)c(C(=O)CC2(O)C(=O)Nc3ccccc32)c1 (stereo not given)	18.9	1	-6.3	-3.8	-4.0	0.8
CN(C)c1cccc(NC(=O)CCc2ccccc2)c1	95.4*	0.7	-8.8	33.8	-1.5	0
COc1ccccc1N1CCN(c2cc(C)nc3nc(C)nn23)CC1	.	.	4.2	.	9.9	.
CC1=Nn2c(nc(-c3ccccc3)c2-c2ccccc2)NC(=O)C1Br (stereo not given)	11.1	1	-4.5	-4.7	11.4	0.9
CCc1ccc(OCC(=O)NCCN(C)C)c(Br)c1	.	.	-3.3	.	11.0	.
CCNC(=S)NNC(=O)c1cc(C)on1	-15.1	1.1	-2.4	-13.0	-11.6	1.2
CCNC(=O)c1oc2c(c1C)C(=O)CC(C)(C)C2	12.4	0.9	1.9	13.0	6.9	0.9
Cc1cccc(NC(=O)CCc2c(C)nc3ncnn3c2C)n1	-9.0	1.1	-2.9	-9.4	-0.5	1.1
O=C(NCCCn1ccnc1)c1noc2c1CCCC2	68.6*	0.2	7.0	84.8*	-0.6	0.3
CN1CC(=O)N(C)c2nc(Br)n(C)c2C1=O	-13.8	1.2	-2.7	-19.4	-2.4	1.1
CCC(NC(=O)Nc1nnc(C(F)(F)F)s1)(C(F)(F)F)C(F)(F)F	15.4	0.3	-4.4	70.6*	17.4	0.8
CCOC(=O)/C(C#N)=C1/C=CN(C)C=N1	6.3	1	-1.4	-2.6	12.8	0.9
CCC(C)c1cc(S(=O)(=O)N2CCOCC2)ccc1OC (stereo not given)	69.1*	1.3	23.9	-29.4	7.8	0.3
CCCn1c(SCC(=O)Nc2nnc(C)s2)nnc1-c1ccoc1C	42.3	0.3	3.2	65.5*	18.6	0.6
Cc1ccc(CSc2nnc(C(F)(F)F)n2Cc2ccc(F)cc2)cc1	42.5	0.3	-16.2	69.0*	18.2	0.6
Cc1noc(C)c1C(=O)Nc1sc(C)c(C)c1C#N	9.5	0.4	15.1	62.0*	3.8	0.9
CC1CCC(NC(=O)Cn2c3c(c(-c4ccccc4Cl)cc2=O)CCC3)CC1 (stereo not given)	6.7	0.5	-5.2	49.1	9.8	0.9
COc1cccc(NC(=O)Cn2nnc(-c3ccccc3N)n2)c1	51.9*	0.6	-2.1	37.4	0.6	0.5
COc1ccc(S(=O)(=O)Cc2ccc(C(=O)NCCCN3CCc4ccccc4C3)o2)cc1	15.6	0.1	-2.2	87.6*	9.5	0.8
Cc1ccc(S(=O)(=O)N2CCCC2C(=O)N2CCCCCC2)cc1 (stereo not given)	21.4	2.7*	5.9	-168.4	-0.6	0.8
COc1ccccc1CNC(=O)CSCc1cnn(-c2ccccc2)c1-n1cccc1	97.2*	0.1	23.7	87.8*	10.5	0
CN1CCN(C(=O)C23CCC(C)(c4nc5ccccc5nc42)C3(C)C)CC1 (stereo not given)	-6.8	1	5.2	-4.7	4.8	1.1
COc1ccc(OCC(=O)Nc2ccc(C)cc2)cc1	81.8*	0.5	-5.3	52.0*	4.5	0.2
Nc1nc(SCc2ccccc2)[nH]c(=O)c1-c1ccccc1	24.7	0.9	2.9	12.5	10.6	0.8
